High-throughput results (PubChem BioAssay)
Only some compounds are listed: those with a hit (about 3% of all), similar ones and a draw of the others.
pS6 MEF inh = Acumen qHTS Assay for Inhibitors of the mTORC1 Signaling Pathway in MEF (Tsc2-/-, p53-/-) Cells: Sytravon; Potency, µM (doses to about 38.3 µM), most hits filed as inhibitors; Tsc2-/- p53-/- MEF, phospho-rpS6 immunofluorescence/PI, 24 h; AID 493208, 2011; 44,000 compounds, 0.78% hits; also: nearly all actives have a fitted effect of over 50% in size
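Read-out: phospho-S6 Alexa-488 intensity over PI intensity per well, scored as % active cells using thresholds from rapamycin (7.5 nM) and DMSO controls. Tsc2-/-, p53-/- MEFs exposed to compound for 24 h; PI cell count recorded as viability.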
S16 viability = Cell viability qHTS assay in S16 Pmp22-F2sN cells; S16 Pmp22-F2sN Schwann cells viability, CellTiter-Glo, 24 h; Potency, µM (doses to about 57.5 µM), hits mostly cytotoxic; 43,000 compounds, 0.48% hits; also: nearly all actives have a fitted effect of over 65% in size
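Rat S16 Schwann reporter line, 24 h treatment with library compounds delivered at 23 nL per well. Cell viability by CellTiter-Glo luminescence.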
SKOV3 invasion = Primary qHTS assay for Inhibitors of ovarian cancer metastasis using an organotypic tumor microenvironment (TME) model; Potency, µM (series often up to 45.8 µM), hits mostly inhibitors; SKOV3ip1-GFP adhesion/invasion on 3D omental model, fluorescence; 46,000 compounds, 0.1% hits; AID 1963576, 2024; also: nearly all actives have a fitted effect of over 65% in size
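A 3D layer of primary human omental fibroblasts, mesothelial cells, fibronectin and collagen I, grown 48 hr, received SKOV3ip1-GFP cells in serum-free medium plus compounds at 0.36-46 umol/L. After 2 hr RT and 16 hr 37 C, fixed adherent GFP cells were counted; normalized to DMSO and tomatine.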
p53null 39C kill = qHTS Screen for Compounds that Selectively Target Cancer Cells with p53 Mutations: Cytotoxicity of p53 Null Cells at the Nonpermissive Temperature; H1299 p53-null (neo) cells, 39C, ATPlite viability, 24 h; Potency, µM (titrated, usually from 46.1 µM), hits mostly cytotoxic; 55,000 compounds, 0.97% hits; AID 904, 2007; also: nearly all actives have a fitted effect of over 50% in size
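Temperature-shift cytotoxicity format: compound titrations on p53-null or A138V-expressing H1299 cells held 24 hr at 39C, cell ATP then measured, AC50 from Hill model.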
p53null 32C tox = qHTS Screen for Compounds that Selectively Target Cancer Cells with p53 Mutations: Cytotoxicity of p53 Null Cells at the Permissive Temperature | H1299-neo p53 null cells, ATP luminescence, 24 h, 32C | Potency, µM (top dose mostly 46.1 µM), most hits filed as cytotoxic | AID 903, 2007 | 55,000 compounds, 0.62% hits; also: nearly all actives have a fitted effect of over 55% in size
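Cells lacking p53 (H1299-neo) are plated at 600 per well and allowed to settle overnight at 37C. Test compounds (up to 46 uM) are added and held 24 hours at 32C, then ATP is quantified by luminescence.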
PMP22 txn = Cell-based coincidence reporter assay to measure PMP22 gene transcription in S16 Pmp22-F2sN cells - Primary screen; 43,000 compounds, 2% hits; Potency, µM (titrated, usually from 57.5 µM), actives largely listed as inhibitors; S16 Pmp22-F2sN Schwann cells (luciferase reporters placed in the Pmp22 gene), FLuc/NLuc coincidence luminescence, 24 h; active = clear falling dose curves in both reporters; inconclusive = both reporters move, but less clearly or upward; inactive = either reporter flat; the % is the NLuc reporter signal
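S16 Schwann cells carrying FLuc/NLuc coincidence reporter in the Pmp22 3' UTR treated with compound 24 h at 37C; FLuc then NLuc luminescence read sequentially by dual-luciferase reagents.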
A number is an active result; [ ] = dose if it differs, or a comment. Unless noted, calls follow the shape of the dose curve; as a rule, active = well fitted curve in the direction sought with a large enough effect; inconclusive = small, poorly fitted or top-dose-only effect, or another doubt; inactive = no such curve, though single readings can be large; an effect the other way counts as inactive or inconclusive.

c1ccc(-c2cc(-c3ccccc3)c3c(n2)-c2ccccc2OC3)cc1 was read as pS6 MEF inh inactive, S16 viability inactive, SKOV3 invasion inactive and PMP22 txn inactive.
CSc1oc(-c2ccc(F)cc2)nc1S(=O)(=O)c1ccccc1 was read as p53null 39C kill inactive and p53null 32C tox inactive.
For CCOc1ccccc1Nc1nc(-c2cccc(Cl)c2)c2c(n1)-c1ccccc1OC2 the results were pS6 MEF inh 2.9µM, S16 viability inactive, SKOV3 invasion inactive, p53null 39C kill 13µM, p53null 32C tox inconclusive and PMP22 txn inactive.
For Cc1ccc2nc(-c3ccc(N4CCOCC4)cc3)c(Nc3ccccc3C)n2c1 the results were pS6 MEF inh inactive, S16 viability inactive, SKOV3 invasion inactive, p53null 39C kill 5.01µM, p53null 32C tox inconclusive and PMP22 txn inconclusive.
Screening O=C(CCCCCCC(=O)Nc1ccc([C@H]2O[C@@H](CSc3nc(-c4ccccc4)c(-c4ccccc4)o3)C[C@@H](c3ccc(CO)cc3)O2)cc1)NO returned SKOV3 invasion inactive.
For CCCCN1C(=O)C(O)(CC(=O)c2ccc(CC)cc2)c2cc(Br)ccc21 (configuration not stated) the results were pS6 MEF inh 16.5µM, S16 viability inconclusive, SKOV3 invasion inactive, p53null 39C kill inconclusive, p53null 32C tox inactive and PMP22 txn inconclusive.
For C[C@H]1[C@@H](OC(=O)CCC(=O)O)O[C@@H]2O[C@@]3(C)CC[C@@H]4[C@H](C)CC[C@@H]1[C@@]24OO3 the results were SKOV3 invasion inactive.
Screening COc1ccc(CNC(=O)c2cc3c(-c4ccc(Cl)cc4)nn(C)c3s2)cc1 returned pS6 MEF inh inactive, S16 viability inactive, SKOV3 invasion inactive, p53null 39C kill inactive, p53null 32C tox inactive and PMP22 txn inactive.
Cc1cc(Nc2ncc3c(n2)N(C)C(=O)N(c2cc(NC(=O)c4cccc(C(F)(F)F)c4)ccc2C)C3)n(C)n1 was read as SKOV3 invasion inactive.
Screening Fc1ccc(-n2ncc3c(N4CCC(Cc5ccccc5)CC4)ncnc32)cc1 returned pS6 MEF inh inactive, S16 viability inactive, SKOV3 invasion inactive, p53null 39C kill inactive, p53null 32C tox inactive and PMP22 txn inactive.
Screening CC(C)c1ccc(C(=O)CC2(O)C(=O)N(CCc3ccccc3)c3ccc(Cl)cc32)cc1 (configuration not stated) returned pS6 MEF inh inactive, S16 viability inactive, SKOV3 invasion inactive, p53null 39C kill 12.6µM, p53null 32C tox inactive and PMP22 txn inconclusive.
`CC(=O)N1CCN(c2ccc(OCc3nn(C)c(C)c3-c3cccc4c(CCCOc5cccc6ccccc56)c(C(=O)O)n(Cc5cccnc5)c34)cc2)CC1` gave SKOV3 invasion inactive.
COc1nccc(-c2c(-c3ccc(F)cc3)ncn2C2CCNCC2)n1 was read as SKOV3 invasion inactive.
`CCc1ccccc1N1CC(c2nc3ccccc3n2CCC2CCCCC2)CC1=O` (configuration not stated) gave pS6 MEF inh inactive, S16 viability inconclusive, SKOV3 invasion inconclusive, p53null 39C kill 16µM, p53null 32C tox inconclusive and PMP22 txn inconclusive.
For Cc1ccc(C2c3c(-c4ccccc4O)n[nH]c3C(=O)N2CCc2ccccc2)cc1 (configuration not stated) the results were pS6 MEF inh 16µM, S16 viability inactive, SKOV3 invasion inconclusive, p53null 39C kill inconclusive, p53null 32C tox inactive and PMP22 txn inconclusive.
Screening CC1CCC(C(=O)N(c2cc(C#CC(C)(C)C)sc2C(=O)O)C2CCC(O)CC2)CC1 (configuration not stated) returned SKOV3 invasion inactive.
Screening Nc1nc(NCCNc2ncc(-n3ccnc3)c(-c3ccc(Cl)cc3Cl)n2)ccc1[N+](=O)[O-] returned SKOV3 invasion inactive.
Cc1ccc(C)c(-c2nnc(NC(=O)c3ccc4c(c3)OCCO4)o2)c1 was read as pS6 MEF inh inactive, S16 viability inconclusive, SKOV3 invasion inactive, p53null 39C kill 7.94µM, p53null 32C tox inactive and PMP22 txn inconclusive.
CCNC(=O)Nc1ccc(-c2nc3c(c(N4CCOC[C@H]4C)n2)CCN(C2COC2)C3)cc1 was read as SKOV3 invasion inactive.
CCOC(=O)C1CCN(S(=O)(=O)c2cc(Br)cc3c2N(C(=O)CC)CC3)CC1 was read as pS6 MEF inh inactive, S16 viability inactive, SKOV3 invasion inactive, p53null 39C kill inactive, p53null 32C tox inactive and PMP22 txn inactive.
CCn1c(=O)cc(SCC(=O)Nc2ccc(C)c(F)c2)c2ccccc21 was read as pS6 MEF inh inactive, S16 viability inactive, SKOV3 invasion inactive, p53null 39C kill inactive, p53null 32C tox inactive and PMP22 txn inactive.
CCCCN(Cc1ccco1)C(=O)c1cc2c(s1)-c1c(C)cccc1OC2 was read as pS6 MEF inh inactive, S16 viability inactive, SKOV3 invasion inactive, p53null 39C kill inactive, p53null 32C tox inactive and PMP22 txn inconclusive.
Cc1oc(-c2nc3ccccc3n2C)cc1C(=O)c1ccccc1 was read as p53null 39C kill 11µM and p53null 32C tox 6.3µM.
`O=C(Nc1ccc2nc(-c3ccco3)[nH]c2c1)c1cccs1` gave p53null 39C kill 10µM and p53null 32C tox 7.1µM.
Screening CCOc1ccc(S(=O)(=O)Nc2nc3ccccc3nc2Nc2ccc(OC)cc2)cc1 returned pS6 MEF inh inactive, S16 viability inactive, SKOV3 invasion inactive, p53null 39C kill inactive, p53null 32C tox inactive and PMP22 txn inactive.
Cc1ccc(-c2cc(C(=O)N3CCN(c4ccccc4)CC3)c3ccccc3n2)cc1C was read as pS6 MEF inh inconclusive, S16 viability inactive, SKOV3 invasion inactive, p53null 39C kill inconclusive, p53null 32C tox 13µM and PMP22 txn inconclusive.
Screening Cc1ccc(O)c(C(CC(=O)NCC2(c3ccccc3)CCCC2)c2ccccc2)c1 (configuration not stated) returned pS6 MEF inh 18.5µM, S16 viability inconclusive, SKOV3 invasion inconclusive, p53null 39C kill inconclusive, p53null 32C tox inconclusive and PMP22 txn inconclusive.
For Cc1ccc(C)n1-c1ccccc1N the results were p53null 39C kill inconclusive and p53null 32C tox 13µM.
`CCCCS(=O)(=O)c1oc(-c2ccc(F)cc2)nc1S(=O)(=O)c1ccccc1` gave pS6 MEF inh 2.9µM, S16 viability 4.5µM, SKOV3 invasion inconclusive, p53null 39C kill inconclusive, p53null 32C tox 18µM and PMP22 txn 2.4µM.
